Read-out in test [1]: Transforming growth factor beta 1 (TGFb1), TGFB1 (gene 7040)
The experiment in a line: BSK_KF3CT_TGFb1: BioMAP Diversity Plus: KF3CT Assay for Transforming growth factor beta 1 (TGFb1) Biomarker Activity (AID 2283072). The following applies: primary human keratinocytes with fibroblasts; actives raise or lower the signal. The essentials: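 KF3CT co-culture (keratinocytes + fibroblasts), 24 h exposure → TGF-b1 ELISA → bidirectional fit, DMSO = baseline. Parallel SRB total-protein staining (0.1% SRB, 10% TCA fixation, 560 nm) for cytotoxicity.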

Read-out in test [2]: C-C motif chemokine 2 (Homo sapiens) (UniProt P13500)
In words: BSK_KF3CT_MCP1: BioMAP Diversity Plus: KF3CT Assay for Monocyte Chemoattractant Protein 1 (MCP1/CCL2) Biomarker Activity (AID 2283073). The following applies: primary human keratinocytes with fibroblasts; actives raise or lower the signal. The essentials:
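KF3CT skin co-culture (keratinocytes/foreskin fibroblasts), 24 h post-dose; MCP-1 by ELISA; gain/loss of signal fit bidirectionally vs DMSO baseline.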

Read-out in test [3]: Matrix Metallopeptidase 9 (MMP9), MMP9 (gene 4318)
The experiment in a line: BSK_KF3CT_MMP9: BioMAP Diversity Plus: KF3CT Assay for Matrix Metallopeptidase 9 (MMP9) Biomarker Activity (AID 2283074).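 As to AC50: MMP9 protein level quantified by ELISA in the co-culture.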 The following applies: primary human keratinocytes with fibroblasts; actives raise or lower the signal. The essentials: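 MMP-9 quantified by ELISA after 24 h chemical treatment of primary human skin keratinocyte/fibroblast co-cultures; gain or loss fitted against DMSO, with parallel SRB staining (0.1% SRB, 560 nm) for overt cytotoxicity.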

Read-out in test [4]: urokinase plasminogen activator (uPA), PLAU (gene 5328)
In words: BSK_KF3CT_uPA: BioMAP Diversity Plus: KF3CT Assay for urokinase plasminogen activator (uPA) Biomarker Activity (AID 2283075). To be noted: primary human keratinocytes with fibroblasts; actives raise or lower the signal. The essentials: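 ELISA read-out of uPA 24 h after dosing human skin keratinocytes co-cultured with foreskin fibroblasts. Signal change fitted both ways relative to DMSO; sulforhodamine B on parallel cultures marks overt cytotoxicity.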

Read-out in test [5]: CD40, CD40 (gene 958)
In words: BSK_LPS_CD40: BioMAP Diversity Plus: LPS Assay for CD40 Biomarker Activity (AID 2283076). To be noted: primary human HUVEC with PBMC; actives raise or lower the signal. A digest of the protocol: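 ELISA readout of CD40 in HUVEC/PBMC co-culture (BSK_LPS system), 24 h post-dosing; bidirectional curve fit, DMSO baseline; parallel SRB total-protein staining for cytotoxicity.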

Read-out in test [6]: Interleukin-8 (IL8), CXCL8 (gene 3576)
In words: BSK_LPS_IL8: BioMAP Diversity Plus: LPS Assay for Interleukin-8 (IL8) Biomarker Activity (AID 2283078). To be noted: primary human HUVEC with PBMC; actives raise or lower the signal. A digest of the protocol: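 HUVEC + PBMC co-culture, LPS-activated; test chemicals dosed, IL-8 read by ELISA at 24 h. Bidirectional curve fit vs DMSO baseline (gain or loss of signal).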

Test [7] in a line: BSK_LPS_SRB: Viability Assessment in the BioMAP Diversity Plus: LPS Assay (AID 2283079).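 Also: total protein by sulforhodamine B absorbance as a cytotoxicity measure; measured one day after compound addition; fitted in both directions against DMSO so loss or gain of signal counts.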 The following applies: primary human HUVEC with PBMC. A digest of the protocol: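 HUVEC + PBMC co-culture, LPS-stimulated; compound 24 h. 10% TCA fix, 0.1% SRB stain, A560. Bidirectional fit vs DMSO.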
Read-out in test [8]: Interleukin-1 alpha (IL1a), IL1A (gene 3552)
The experiment in a line: BSK_LPS_IL1a: BioMAP Diversity Plus: LPS Assay for Interleukin-1 alpha (IL1a) Biomarker Activity (AID 2283080). To be noted: primary human HUVEC with PBMC; actives raise or lower the signal. A digest of the protocol:
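HUVEC/PBMC co-culture, LPS system; 24 h after dosing; IL-1a by ELISA; gain or loss of signal fitted bidirectionally vs DMSO baseline.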

Read-out in test [9]: Monocyte Chemoattractant Protein-1 (MCP1), CCL2 (gene 6347)
The experiment in a line: BSK_LPS_MCP1: BioMAP Diversity Plus: LPS Assay for Monocyte Chemoattractant Protein-1 (MCP1) Biomarker Activity (AID 2283081).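 As to AC50: secreted MCP-1 protein quantified by ELISA in culture supernatant.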 To be noted: primary human HUVEC with PBMC; actives raise or lower the signal. A digest of the protocol:
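ELISA read-out of MCP-1 after 24 h chemical dosing of a human umbilical vein endothelial cell/peripheral blood mononuclear cell co-culture stimulated with LPS. Gain or loss of signal fitted relative to DMSO controls.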

Test [10] is described as follows: BSK_LPS_PGE2: BioMAP Diversity Plus: LPS Assay for Prostaglandin E2 (PGE2) Biomarker Activity (AID 2283082). To be noted: primary human HUVEC with PBMC; actives raise or lower the signal. A digest of the protocol: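 Compounds were added to the LPS co-culture of endothelium and PBMC, and PGE2 was measured by ELISA after 24 h. Responses in either direction were fitted with DMSO as baseline.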

Read-out in test [11]: Tissue Factor, F3 (gene 2152)
The experiment in a line: BSK_LPS_TissueFactor: BioMAP Diversity Plus: LPS Assay for Tissue Factor Biomarker Activity (AID 2283084). To be noted: primary human HUVEC with PBMC; actives raise or lower the signal. A digest of the protocol: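 HUVEC/PBMC co-culture, LPS-activated; CD142 ELISA read 24 h post-dose; bidirectional curve fit vs DMSO negative control.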

Read-out in test [12]: Tumor necrosis factor (Homo sapiens) (UniProt P01375)
The experiment in a line: BSK_LPS_TNFa: BioMAP Diversity Plus: LPS Assay for Tumour Necrosis Factor alpha (TNFa) Biomarker Activity (AID 2283085).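 As to AC50: TNFa protein level quantified by ELISA in the co-culture.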 The following applies: primary human HUVEC with PBMC; actives raise or lower the signal. The essentials: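 Cells (umbilical vein endothelium plus peripheral blood mononuclear cells) were dosed with chemical, incubated 24 h, then TNFa was quantified by ELISA; values derive from bidirectional fitting with DMSO as baseline.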

Read-out in test [13]: Vascular cell adhesion molecule 1 (VCAM1), VCAM1 (gene 7412)
In words: BSK_LPS_VCAM1: BioMAP Diversity Plus: LPS Assay for Vascular cell adhesion molecule 1 (VCAM1) Biomarker Activity (AID 2283086). The following applies: primary human HUVEC with PBMC; actives raise or lower the signal. A digest of the protocol: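 Cells are dosed in an LPS-stimulated endothelial/mononuclear co-culture and, after 24 h, VCAM-1 is quantified by ELISA. Activity in either direction is fitted relative to the DMSO negative control.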

Read-out in test [14]: CD38, CD38 (gene 952)
The experiment in a line: BSK_SAg_CD38: BioMAP Diversity Plus: SAg Assay for CD38 Biomarker Activity (AID 2283087). The following applies: primary human HUVEC with PBMC; actives raise or lower the signal. The essentials:
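CD38 quantified by ELISA (fluorescence) in a superantigen-activated endothelial cell–PBMC co-culture at 24 h post-dose. Activity fitted in both directions relative to DMSO; parallel SRB and Alamar Blue cytotoxicity read-outs.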

Read-out in test [15]: CD40, CD40 (gene 958)
The experiment in a line: BSK_SAg_CD40: BioMAP Diversity Plus: SAg Assay for CD40 Biomarker Activity (AID 2283088). To be noted: primary human HUVEC with PBMC; actives raise or lower the signal. The essentials:
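HUVEC/PBMC co-culture, 24 h post-dose; CD40 by ELISA, fluorescence intensity; bidirectional fit vs DMSO negative control.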

Read-out in test [16]: CD69, CD69 (gene 969)
In words: BSK_SAg_CD69: BioMAP Diversity Plus: SAg Assay for CD69 Biomarker Activity (AID 2283089).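 As to AC50: cell surface CD69 protein quantified by ELISA with fluorescence detection.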 To be noted: primary human HUVEC with PBMC; actives raise or lower the signal. The essentials: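 ELISA, fluorescence read-out: CD69 on human umbilical vein endothelial cell + PBMC co-culture, 24 h post-dosing. Gain or loss of signal fitted bidirectionally against DMSO baseline.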

Read-out in test [17]: Monocyte Chemoattractant Protein-1 (MCP1), CCL2 (gene 6347)
In words: BSK_SAg_MCP1: BioMAP Diversity Plus: SAg Assay for Monocyte Chemoattractant Protein-1 (MCP1) Biomarker Activity (AID 2283090). To be noted: primary human HUVEC with PBMC; actives raise or lower the signal. A digest of the protocol:
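Values derive from bidirectional fitting of ELISA-measured MCP1 against DMSO controls. Readings were taken 24 h after dosing human vascular endothelial cells co-cultured with peripheral blood mononuclear cells under superantigen stimulation.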

Read-out in test [18]: E-selectin (Homo sapiens) (UniProt P16581)
The experiment in a line: BSK_SAg_Eselectin: BioMAP Diversity Plus: SAg Assay for Eselectin Biomarker Activity (AID 2283091). To be noted: primary human HUVEC with PBMC; actives raise or lower the signal. The essentials:
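E-selectin ELISA readout at 24 h post-dosing in human umbilical vein endothelial cell/PBMC co-culture; gain or loss of signal fitted relative to DMSO baseline.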

Read-out in test [19]: Macrophage colony-stimulating factor (MCSF), CSF1 (gene 1435)
In words: BSK_LPS_MCSF: BioMAP Diversity Plus: LPS Assay for Macrophage colony-stimulating factor (MCSF) Biomarker Activity (AID 2283083). To be noted: primary human HUVEC with PBMC; actives raise or lower the signal. A digest of the protocol: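 HUVEC + PBMC co-culture (human primary), 24 h post-dose; M-CSF by ELISA; gain/loss of signal fitted bidirectionally vs DMSO baseline.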

Usually AC50 stands for the concentration at which the activity in the assay is half-maximal.

The source made the active and inactive calls. The calls were made as follows: active = hit-call score of the fitted dose curve at least 0.9, where 1 is the maximum; inactive = score below 0.9.

Sequence of E-selectin (Homo sapiens) (P16581 whole entry, looked up): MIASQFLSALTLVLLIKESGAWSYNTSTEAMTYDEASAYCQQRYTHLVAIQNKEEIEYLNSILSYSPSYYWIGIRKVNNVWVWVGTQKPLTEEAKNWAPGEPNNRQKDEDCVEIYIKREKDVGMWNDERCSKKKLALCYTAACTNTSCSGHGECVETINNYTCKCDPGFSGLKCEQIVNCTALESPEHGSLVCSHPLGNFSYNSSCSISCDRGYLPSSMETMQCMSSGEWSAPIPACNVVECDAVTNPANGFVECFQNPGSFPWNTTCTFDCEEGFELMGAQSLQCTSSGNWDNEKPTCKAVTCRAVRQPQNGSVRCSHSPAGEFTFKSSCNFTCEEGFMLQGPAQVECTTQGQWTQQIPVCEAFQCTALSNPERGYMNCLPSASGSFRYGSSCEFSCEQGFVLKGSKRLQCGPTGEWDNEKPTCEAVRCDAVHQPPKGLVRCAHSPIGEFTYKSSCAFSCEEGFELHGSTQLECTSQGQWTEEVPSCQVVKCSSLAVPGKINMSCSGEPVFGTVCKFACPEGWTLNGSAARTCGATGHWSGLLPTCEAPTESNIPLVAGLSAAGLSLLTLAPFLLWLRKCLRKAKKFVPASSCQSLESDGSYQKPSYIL
Sequence of Tumor necrosis factor (Homo sapiens) (P01375 whole entry, looked up): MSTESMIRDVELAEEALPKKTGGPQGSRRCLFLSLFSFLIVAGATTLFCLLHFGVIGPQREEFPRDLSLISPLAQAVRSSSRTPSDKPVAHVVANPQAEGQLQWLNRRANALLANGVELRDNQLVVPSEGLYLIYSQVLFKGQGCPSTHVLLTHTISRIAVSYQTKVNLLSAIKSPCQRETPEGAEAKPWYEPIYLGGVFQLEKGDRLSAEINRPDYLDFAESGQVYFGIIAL

`CCCCCCCCCCCCCC[N+](C)(C)C`: the half-maximal activity concentration (AC50) in test [1] is 0.925 µM (active); in test [2], 8.89 µM (active); in test [3], 3.52 µM (active); in test [4], 4.33 µM (active); in test [5] it was 4.57 µM (active); in test [6], 10.9 µM (active). Also, the AC50 is 5.37 µM (active) in test [7]; 1.76 µM (active) in test [8]; 5.01 µM (active) in [9]; 5.28 µM (active) in test [11]; 11 µM (active) in test [12]; 5.64 µM (active) in test [13]. Besides, the AC50 is 3.24 µM (active) in test [14]; 2.15 µM (active) in test [15]; 2.53 µM (active) in [16]; 3.66 µM (active) in [17]; 3.2 µM (active) in test [18]. In [10], the result was inactive.

With `NCC(F)(F)C(F)(F)C(F)(F)C(F)(F)C(F)(F)C(F)(F)C(F)(F)F`, the outcome in [2], in test [3], in test [4], in test [5], in test [6] and in test [7] was inactive. Besides, the result in test [8], in test [9], in test [10], in test [19], in [11] and in [12] was inactive. Further, the outcome in test [14], in [15], in test [16], in test [17] and in test [18] was inactive.

In the case of `CCCOc1sc(C(=O)N2CCC(c3cc(CN)ccc3F)CC2)c(C)c1Br`, the AC50 in test [1] is 8.97 µM (active); in test [2] it was 9.27 µM (active); in test [3], 5.74 µM (active); in test [4], 10.2 µM (active); in test [5], 7.91 µM (active); in test [6], 13.6 µM (active). Besides, the AC50 in test [7] is 5.93 µM (active); in test [8], 8.61 µM (active); in [9], 9.2 µM (active); in test [10] it was 12.5 µM (active); in test [11] it was 13.1 µM (active); in [12] it was 13.4 µM (active). For the same compound, the AC50 in test [13] is 7.57 µM (active); in test [14], 6.1 µM (active); in test [15], 9.53 µM (active); in test [16] it was 8.27 µM (active); in test [17], 8.39 µM (active); in test [18], 6.75 µM (active).

Turning to `CCCCCCCCCCCCN1CCCC1=O`, the AC50 in test [1] is 34.2 µM (active); in [2], 34.3 µM (active); in test [3] it was 35 µM (active); in [4], 36.7 µM (active); in [5], 32.2 µM (active); in test [6], 31.3 µM (active). Also, the concentration at half-maximal activity (AC50) was 27.4 µM (active) in test [7]; 33 µM (active) in test [8]; 32.9 µM (active) in test [9]; 31.3 µM (active) in test [14]; 30.9 µM (active) in test [15]; 29.9 µM (active) in test [16]. For the same compound, the values for the AC50 in test [17] and in test [18] were 29.6 µM (active) and 30.3 µM (active), respectively. Moreover, the result in test [10], in test [11] and in test [12] was inactive.

Turning to `CCOC(=O)CC(O)(CC(=O)OCC)C(=O)OCC`, the outcome in test [1], in test [2], in [3], in [4], in test [5] and in test [6] was inactive. In addition, the outcome in test [7], in [8], in test [9], in [10], in [11] and in [12] was inactive. Besides, the result in test [14], in test [15], in test [16], in [17] and in [18] was inactive.
